High-throughput results deposited in PubChem BioAssay by National Center for Advancing Translational Sciences (NCATS).
In the library only some 1.6% were active in any assay of this set; here they are far more common.
p53ts 32C tox: kills p53ts cells at the permissive temperature; H1299-p53A138V at 32C, ATP luminescence viability, 24 h; Potency, µM (doses to about 46.1 µM), for inactives: at the highest dose activity change, negative = cytotoxicity, most hits filed as cytotoxic; hit rate 0.93% among 130,000; AID 924;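 note: 0% = DMSO and -100% = full killing by reference compound; nearly all actives have a fitted effect of over 55% in size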
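H1299-p53 A138V cells (temperature-sensitive p53) exposed 24 h to up to 46 uM compound at 32C, where p53 is wild-type in conformation. Viability read as ATP luminescence and normalised to DMSO and 100 uM tamoxifen. AC50 fitted with the Hill equation.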
Imprint erasure: genomic imprint erasure induction. AID 1948. mouse ES Peg3-LacZ reporter, beta-gal luminescence, 40 h. Potency, µM (top dose mostly 60.7 µM), for inactives: at the highest dose activity change, positive = activation, actives largely listed as activators. hit rate 0.02% among 110,000
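Imprint erasure is scored as LacZ activity from the silenced maternal Peg3 allele in feeder-free female ES cells cultured 40 h with LIF. Luminescence is normalized to in-plate negative controls and fitted to the Hill equation.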
p53ts 39C tox: kills p53ts cells at the nonpermissive temperature | hit rate 1.5% among 130,000 | AID 902 | H1299-p53A138V viability at 39C, ATP luminescence, 24 h | Potency, µM (top dose mostly 46.1 µM), for the others: top-dose activity change, negative = cell killing, usual class: cytotoxic; note: % is set by controls: 0 for no effect and ±100 for the full control effect; nearly all actives have a fitted effect of over 55% in size
Starred values were filed as active, the others as inactive; ? = inconclusive; / = no result given; [ ] = remark or other dose. Calls come from the whole dose curve; as a rule, active = well fitted curve in the direction sought with a large enough effect; inconclusive = small, poorly fitted or top-dose-only effect, or another doubt; inactive = no such curve, though single readings can be large; an effect the other way counts as inactive or inconclusive. Potency is the fitted concentration of half-maximal effect.

SMILES	p53ts 32C tox	Imprint erasure	p53ts 39C tox
O=C(NCc1ccco1)c1ccc2c(c1)N(Cc1c(F)cccc1Cl)C(=O)c1ccccc1S2	7.4%	-10.8%[10.9 µM]	15.0%
COc1cccc(-c2nnc(SCC(=O)Nc3cc(C)on3)o2)c1	?	-82.0%	?
COC1=C(OC)C(=O)c2ccccc2C1=O	6.31µM*	-29.7%	3.98µM*
Cc1ccc(CNC(=O)c2nc(S(=O)(=O)Cc3ccc(C)cc3)ncc2Cl)cc1	15.8µM*	-7.5%[10.9 µM]	12.6µM*
CCOc1ccc(CN2CCN(Cc3ccc4c(c3)c3ccccc3n4CC)CC2)cc1	-9.5%	-18.6%[10.9 µM]	?
Cc1cc(C)n(CCc2nc3c4ccccc4nc(N4CCN(c5ccccc5)CC4)n3n2)n1	7.6%	2.5%[10.9 µM]	0.8%
CCOc1ccc(C(=O)Nc2cc(C)on2)cc1OCC	4.5%	-5.4%	-5.9%
COc1ccc(CNc2nc(-c3ccc(C(=O)N(C)C)cc3)nc3ccccc23)c(OC)c1	-20.9%	-9.3%	-16.3%
Cc1ccc(C2=Nc3ccccc3N(CC(=O)NCc3ccc(Cl)cc3)C(=O)C2)cc1C	4.2%	-8.5%[10.9 µM]	-17.6%
COc1ccc(-c2nc3ccccc3s2)cc1NC(=O)COc1cccc(C)c1	-22.3%	-8.9%[10.9 µM]	10µM*
CCN(CC(=O)Nc1ccc2c(c1)OCCO2)CC(=O)Nc1cc(C)on1	-0.4%	-13.9%	-11.8%
O=C(CSc1ncc(-c2ccccc2)[nH]1)Nc1cccc(Br)c1	-11.1%	-4.0%[10.9 µM]	?
CCS(=O)(=O)CCSc1nc(-c2ccc(Br)cc2)cc(-c2ccccc2)c1C#N	3.4%	-21.1%[10.9 µM]	?
COc1cc(Cl)c(C)cc1Nc1c2c(nc3ccccc13)CCC2	?	-19.2%[10.9 µM]	2µM*
CC(=O)O[C@@H](C)C[N+](C)(C)C	3.3%[20.6 µM]	-3.3%[16.8 µM]	16.2%[20.6 µM]
CN(C)c1ccc(-c2ccncc2)cc1	21.8%	-22.0%	-8.3%
COc1cccc2cc(C(C)=O)c(=O)oc12	9.0%	-2.7%	0.6%
COc1ccc(C(C)=O)cc1COC(=O)c1cnc(C)cn1	2.6%	15.8µM*	2.7%
Cc1ccc(CNC(=O)c2cc3ccc4cccnc4c3[nH]2)cc1	-2.1%	25.5%[10.9 µM]	-20.9%
O=C(NCc1ccccc1)C(=O)Nc1c2c(nn1-c1ccccc1)CSC2	5.1%	-8.7%[10.9 µM]	-9.1%
CCOC(=O)c1cnc(-n2nc(C)cc2C)nc1N1CCOCC1	-7.5%	-6.7%	18.1%
CCCCCCOc1ccc(-c2nc3ccc(Br)cc3c(=O)o2)cc1	-8.9%	-6.8%[10.9 µM]	-3.6%
Cc1ccc(CCNC(=O)c2ccc(CS(=O)(=O)c3ccc(Br)cc3)o2)cc1	5.1%	8.6%[10.9 µM]	8.0%
Cc1ccc(NC(=O)Cn2c(=O)n(CCC(C)C)c(=O)c3cccnc32)cc1C	12.0%	16.1%[10.9 µM]	?
Fc1ccc(Nc2ncnc3ccc(-c4ccoc4)cc23)cc1	19.5%	?	17.7%
SMILES	p53ts 32C tox	Imprint erasure	p53ts 39C tox
CCCCC(CC)CNC(=O)c1ccc(Cn2c(=O)[nH]c3cc(OC)c(OC)cc3c2=O)cc1 (configuration not stated)	?	-6.3%[10.9 µM]	3.98µM*
CCN(c1ccccc1)S(=O)(=O)c1nnc(NC(=O)c2cccs2)s1	1µM*	-84.9%[10.9 µM]	1.26µM*
O=C(CSc1nnc(-c2ccccc2)o1)Nc1ccccc1F	12.6µM*	-92.9%	10µM*
Cc1cccc(N2CCN(c3ncnc4onc(-c5ccc(F)cc5)c34)CC2C)c1 (configuration not stated)	-1.6%	-8.9%[10.9 µM]	-10.1%
O=c1ccn([C@@H]2O[C@@H](COP(=O)(O)OP(=O)(O)O)[C@H](O)[C@@H]2O)c(=O)[nH]1	1.2%	/	18.0%
O=S(=O)(NCc1ccccc1)c1ccc2[nH]c3c(c2c1)CCCCC3	3.7%	-7.1%[10.9 µM]	31.6µM*
O=C(Nc1ccc(NC(=O)C23CC4CC(CC(C4)C2)C3)cn1)c1ccco1	-6.7%	-1.9%	-16.8%
Cc1c(CNC(C)CCc2ccccc2)c(C(=O)O)c(C)n1Cc1ccc(F)cc1 (configuration not stated)	1.1%	?	-26.3%
O=C(Cn1ncc2c(=O)oc3ccccc3c21)NCCN1CCN(c2ccccc2F)CC1	0.1%	7.3%	6.1%
Cc1cc(N)n2ncc(-c3ccccc3)c2n1	?	3.3%	10µM*
Cc1ccc(Cc2c(C)nc3nc(SCC(=O)NC4CCC(C)CC4)nn3c2C)cc1 (configuration not stated)	23.5%	13.4%[10.9 µM]	20µM*
Fc1ccc(-c2cc3nc4c(c(N5CCOCC5)n3n2)CCCC4)cc1	-18.9%	-7.9%	-13.4%
O=C(Nc1ccc(-c2nc3ccccc3[nH]2)cc1)C1CCCO1 (configuration not stated)	2.51µM*	-89.3%	3.98µM*
O=C(Nc1nc2c(s1)CCCC2)c1ccc2ncsc2c1	?	-34.9%	?
COc1ccc(OC)c(-c2cc(C(=O)NCCc3ccccc3)c3c(-c4ccc(C)cc4)[nH]nc3n2)c1	-0.5%	-6.5%[10.9 µM]	-18.3%
COC(=O)c1cnn(-c2ccc(C(=O)Nc3cccc(C(C)=O)c3)cc2)c1N	9.7%	-12.2%[10.9 µM]	-1.1%
Cc1cccc(C)c1Nc1c(-c2ccc(N3CCOCC3)cc2)nc2ncccn12	17.5%	-14.3%[10.9 µM]	-13.9%
Cc1cc(C)cc(NS(=O)(=O)c2c(C)nc3scc(C)n3c2=O)c1	15.6%	-9.4%[10.9 µM]	-12.0%
O=C(N/N=C/c1sc2ccccc2c1O)c1ccccc1	/	/	7.08µM*
Cc1nc2sc(C(c3cccs3)N3CCOCC3)c(O)n2n1 (configuration not stated)	12.6µM*	-71.0%	?
O=C(CSc1nccn1C1CCCC1)Nc1ccccc1	28.2%	4.0%[10.9 µM]	-29.5%
O=C(Nc1nc2c(F)cccc2s1)c1ccc2c(c1)OCCO2	10µM*	-29.8%[10.9 µM]	5.01µM*
CNc1nc(-c2ccc(N(C)C)cc2)nc2ccccc12	12.6µM*	-38.5%	10µM*
CC(=O)c1ccc(NC(=O)c2noc3c2CCCCC3)cc1	-16.7%	-15.9%	-10.5%
CCc1ccc2occ(CC(=O)Nc3c(C(=O)Nc4ccc(C)cc4)oc4ccccc34)c2c1	-29.4%	-3.5%[10.9 µM]	31.6µM*
O=C1O[C@@H]([C@H](O)[C@H](O)[C@H](O)CO)[C@@H](O)[C@@H]1O	6.1%[9.22 µM]	-8.1%[10.9 µM]	3.5%[9.22 µM]
CCOC(=O)c1cccc(NS(=O)(=O)c2cc(-c3cnc(C4CC4)o3)ccc2C)c1	23.5%	-6.9%[10.9 µM]	26.7%
COCCCNC(=O)c1cc(-c2ccc(OC)cc2)nc2n[nH]c(-c3ccc(Cl)cc3)c12	5.3%	-2.3%[10.9 µM]	-1.3%
